Among all 5,500 compounds or so, about 2,000 (36%) were called active. About 18% were inconclusive and are not listed. No stated cut-off is given here; in the data, active means normalized growth mostly below about 0.91 (no sharp cut-off); inconclusive means no clear call, values can overlap the other calls; inactive means mostly above about 0.92. This is one part of the list.
Assay: chemical genetic growth profiling, strain panel (AID 1159580);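 further: tested at 20 µM; growth read once vehicle control cultures reached saturation at 30 °C; 1 = growth at the plate median or of vehicle wells; lower values mean less growth of the strain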
Conditions: growth OD

Measured: normalized growth

Cc1occc(=O)c1/C=C/O
inactive: S. cerevisiae deletion strains, locus YBR021W, strain FUR4, active compounds read low 0.994 | S. cerevisiae deletion strains, locus YBR229C, strain ROT2, active compounds read low 1 | S. cerevisiae deletion strains, locus YCL029C, strain bik1, active compounds read low 1.02 | S. cerevisiae deletion strains, locus YDL035C, strain GPR1, active compounds read low 0.999 | S. cerevisiae deletion strains, locus YDL074C, strain BRE1, active compounds read low 1.01 | S. cerevisiae deletion strains, locus YDL101C, strain DUN1, active compounds read low 1 | S. cerevisiae deletion strains, locus YDL134C, strain PPH21, active compounds read low 0.997 | S. cerevisiae deletion strains, locus YDL185W, strain tfp1, active compounds read low 1.03 | S. cerevisiae deletion strains, locus YDL192W, strain arf1, active compounds read low 1.02 | S. cerevisiae deletion strains, locus YDR101C, strain arx1, active compounds read low 0.989 | S. cerevisiae deletion strains, locus YDR150W, strain NUM1, active compounds read low 0.999 | S. cerevisiae deletion strains, locus YDR162C, strain NBP2, active compounds read low 0.991 | S. cerevisiae deletion strains, locus YDR318W, strain mcm21, active compounds read low 1.01 | S. cerevisiae deletion strains, locus YDR388W, active compounds read low 1.01 | S. cerevisiae deletion strains, locus YDR502C, strain sam2, active compounds read low 0.995 | S. cerevisiae deletion strains, locus YEL061C, strain CIN8, active compounds read low 1 | S. cerevisiae deletion strains, locus YER110C, active compounds read low 1.02 | S. cerevisiae deletion strains, locus YER155C, strain BEM2, active compounds read low 0.996 | S. cerevisiae deletion strains, locus YER167W, strain BCK2, active compounds read low 0.996 | S. cerevisiae deletion strains, locus YGL078C, strain dbp3, active compounds read low 1.03 | S. cerevisiae deletion strains, locus YGL086W, strain mad1, active compounds read low 0.989 | S. cerevisiae deletion strains, locus YGL248W, strain PDE1, active compounds read low 0.995 | S. cerevisiae deletion strains, locus YGR078C, strain PAC10, active compounds read low 0.996 | S. cerevisiae deletion strains, locus YGR135W, strain pre9, active compounds read low 1.02 | S. cerevisiae deletion strains, locus YGR252W, strain gcn5, active compounds read low 0.985 | S. cerevisiae deletion strains, locus YHR030C, strain SLT2, active compounds read low 1 | S. cerevisiae deletion strains, locus YHR079C, strain IRE1 (second series), active compounds read low 1.02 | S. cerevisiae deletion strains, locus YHR094C, strain hxt1, active compounds read low 1.01 | S. cerevisiae deletion strains, locus YHR129C, strain ARP1, active compounds read low 1 | S. cerevisiae deletion strains, locus YHR200W, strain rpn10, active compounds read low 1.01 | S. cerevisiae deletion strains, locus YIL066C, strain RNR3, active compounds read low 1 | S. cerevisiae deletion strains, locus YIL073C, strain SPO22, active compounds read low 1.03 | S. cerevisiae deletion strains, locus YIL125W, strain kgd1, active compounds read low 1.01 | S. cerevisiae deletion strains, locus YIR030C, strain dcg1, active compounds read low 1.01 | S. cerevisiae deletion strains, locus YJL095W, strain BCK1, active compounds read low 0.989 | S. cerevisiae deletion strains, locus YJL134W, strain LCB3, active compounds read low 1.01 | S. cerevisiae deletion strains, locus YJL168C, strain set2, active compounds read low 1.01 | S. cerevisiae deletion strains, locus YJL187C, strain SWE1 (second series), active compounds read low 0.998 | S. cerevisiae deletion strains, locus YJR043C, strain POL32, active compounds read low 0.991 | S. cerevisiae deletion strains, locus YJR075W, strain HOC1, active compounds read low 0.995 | S. cerevisiae deletion strains, locus YKL009W, strain mrt4, active compounds read low 1.01 | S. cerevisiae deletion strains, locus YKL068W, active compounds read low 1.01 | S. cerevisiae deletion strains, locus YKL085W, strain MDH1 (second series), active compounds read low 1.02 | S. cerevisiae deletion strains, locus YKL085W, strain MDH1, active compounds read low 1.02 | S. cerevisiae deletion strains, locus YKL190W, strain CNB1, active compounds read low 1.01 | S. cerevisiae deletion strains, locus YKR001C, strain vps1, active compounds read low 1.01 | S. cerevisiae deletion strains, locus YLR039C, strain RIC1, active compounds read low 1.02 | S. cerevisiae deletion strains, locus YLR058C, strain SHM2, active compounds read low 1 | S. cerevisiae deletion strains, locus YLR102C, strain apc9, active compounds read low 1.01 | S. cerevisiae deletion strains, locus YLR262C, strain YPT6, active compounds read low 1.07 | S. cerevisiae deletion strains, locus YLR268W, strain sec22, active compounds read low 1.01 | S. cerevisiae deletion strains, locus YLR330W, strain CHS5, active compounds read low 1 | S. cerevisiae deletion strains, locus YLR342W, strain FKS1 (second series), active compounds read low 1.01 | S. cerevisiae deletion strains, locus YLR371W, strain rom2, active compounds read low 1.02 | S. cerevisiae deletion strains, locus YLR418C, strain cdc73, active compounds read low 0.977 | S. cerevisiae deletion strains, locus YML016C, strain PPZ1, active compounds read low 1 | S. cerevisiae deletion strains, locus YML032C, strain rad52, active compounds read low 1.01 | S. cerevisiae deletion strains, locus YML124C, strain tub3, active compounds read low 1.01 | S. cerevisiae deletion strains, locus YMR078C, strain ctf18, active compounds read low 1 | S. cerevisiae deletion strains, locus YMR223W, strain ubp8, active compounds read low 0.997 | S. cerevisiae deletion strains, locus YMR263W, strain SAP30, active compounds read low 0.999 | S. cerevisiae deletion strains, locus YMR307W, strain GAS1, active compounds read low 1.02 | S. cerevisiae deletion strains, locus YNL067W, strain RPL9B, active compounds read low 0.993 | S. cerevisiae deletion strains, locus YNL153C, strain GIM3, active compounds read low 0.994 | S. cerevisiae deletion strains, locus YNL233W, strain BNI4, active compounds read low 0.974 | S. cerevisiae deletion strains, locus YNL250W, strain rad50, active compounds read low 1.01 | S. cerevisiae deletion strains, locus YNL271C, strain bni1, active compounds read low 1.04 | S. cerevisiae deletion strains, locus YNL298W, strain CLA4, active compounds read low 1.02 | S. cerevisiae deletion strains, locus YNL307C, strain MCK1, active compounds read low 1.02 | S. cerevisiae deletion strains, locus YNR052C, strain pop2, active compounds read low 1.01 | S. cerevisiae deletion strains, locus YOL006C, strain TOP1, active compounds read low 0.981 | S. cerevisiae deletion strains, locus YOL012C, strain htz1 0.887 | S. cerevisiae deletion strains, locus YOL147C, strain pex11, active compounds read low 1.01 | S. cerevisiae deletion strains, locus YOR061W, strain CKA2, active compounds read low 1.01 | S. cerevisiae deletion strains, locus YOR069W, strain VPS5, active compounds read low 1 | S. cerevisiae deletion strains, locus YOR136W, strain idh2, active compounds read low 1.02 | S. cerevisiae deletion strains, locus YOR144C, strain elg1, active compounds read low 1.01 | S. cerevisiae deletion strains, locus YOR184W, strain ser1, active compounds read low 1 | S. cerevisiae deletion strains, locus YOR316C, strain cot1, active compounds read low 1.03 | S. cerevisiae deletion strains, locus YPL241C, strain CIN2, active compounds read low 1 | S. cerevisiae deletion strains, locus YPR119W, strain clb2, active compounds read low 1.02 | S. cerevisiae deletion strains, locus YPR141C, strain kar3, active compounds read low 1.02 | S. cerevisiae deletion strains, locus YPR163C, strain tif3, active compounds read low 0.994 | S. cerevisiae deletion strains, locus YPR167C, strain met16, active compounds read low 1.02 | S. cerevisiae deletion strains, strain wtn01, active compounds read low 1.03 | S. cerevisiae strains, strain wild type, active compounds read low 1.01
